Measurements published in PubChem BioAssay (NCI).
Where “and” joins values, the source holds several entries; their conditions need not be identical. Identical values can stand only once. Compounds without any hit were thinned out: in the full panel of roughly 83,000, 20% have a hit.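 96-well plates, one dose, 48 hours. Percent growth reported; active if below 10.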 Values without a mark were called inactive. Calls of active or inactive are those of the source.

System: MDA-MB-468 breast
Test: NCI-60 one-dose screen, 48 h (100 = growth as untreated, 0 = no growth, -100 = all killed)
Settings: 10 µM unless noted

SMILES	growth
CS(=O)(=O)OC1CC(n2ccc(=O)[nH]c2=O)OC1COC(c1ccccc1)(c1ccccc1)c1ccccc1 (stereo not given)	110%
O=C(CCCCN1CCOCC1)Nc1ccc(Cn2nnc3c2C(=O)c2nnn(Cc4ccc(NC(=O)CCCCN5CCOCC5)cc4)c2C3=O)cc1	-76.9% (active)
Cc1nn(-c2ccccc2)c(N2CCOCC2)c1-c1nc2ccc([N+](=O)[O-])cc2[nH]1	94.3%
O=C(Cc1ccccc1)Nc1cccc(N=Cc2ccccc2O)c1	104%
O=S(=O)(Nc1ccc(Br)cc1)c1ccc(-c2cnc(C3CC3)o2)cc1	-12.4% (active)
C=C(CNCCc1ccc(O)cc1)[C@@H]1CC[C@]2(CO)CC[C@]3(C)[C@H](CC[C@@H]4[C@@]5(C)CCC(N)C(C)(C)[C@@H]5CC[C@]43C)[C@@H]12 (stereo not given in full)	-88.4% (active)
COC(=O)[C@]12CC[C@@H](C)[C@H](C)[C@@H]1C1=CC[C@@H]3[C@@]4(C)CC(=O)[C@H](O)[C@@](C)(CO)[C@@H]4C(=O)C[C@@]3(C)[C@]1(C)CC2	-4.93% (active)
O=S(=O)(c1ccc(OCCO)cc1)c1ccc(OCCO)cc1	101%
c1ccc([P+](CCCc2n(Cc3ccc4ccccc4c3)c3ccccc3[n+]2Cc2ccc3ccccc3c2)(c2ccccc2)c2ccccc2)cc1	34.5%
COc1c(B(O)O)cccc1-c1nc2ccc3n[nH]c(F)c3c2c2c1CCCC2	71.9%
COC1=CC(=O)C[C@@H](C)[C@]12Oc1c(Cl)c(OC)cc(OC)c1C2=O	76.8%
Nc1ccc(F)c(Cl)c1F	92.5%
CCCCCCN(CCCCCC)CCC(O)c1ccc2ccccc2c1 (stereo not given)	18.6%
O=C(Nc1nc2ccccc2s1)Nc1ccc([N+](=O)[O-])cc1Cl	89.9%
[N-]=[N+]=Nc1ncc(-c2ccc(C(F)(F)F)cc2)c(NC2CCCCCC2)n1	28.9% [100 µM]
Cc1ccc2nc3[nH]c(=O)[nH]c(=O)c3c(N)c2c1	88.3%
CC(=O)c1nc(Nc2ccc(C)cc2)sc1C	93.1%
COc1ccc(C2Nc3c(c(C(C)(C)C)nn3-c3ccccc3)C(=O)CS2)cc1 (stereo not given)	112%
C=C(C)[C@@H]1CC[C@]2(C(N)=O)CC[C@]3(C)[C@H](CC[C@@H]4[C@@]5(C)C/C(=C/c6ccco6)C(=O)C(C)(C)[C@@H]5CC[C@]43C)[C@@H]12	87.6%
O=C(CSc1nc2ccc([N+](=O)[O-])cc2[nH]1)Nc1cccc([N+](=O)[O-])c1	-1.47% (active)

SMILES	growth
CN(C)CCCn1c2c(c3ncccc3c1=O)C(=O)c1ccccc1-2	31.7%
Nc1ncc([N+](=O)[O-])cn1	96.2%
Clc1ccc(/C=N\N2CCCCCC2)cc1	106% and 122%
O=C(Nc1cccc(C(F)(F)F)c1)Nc1cccc(C(F)(F)F)c1	-6.39% (active)
Cn1ccnc1C(=O)/C=C/c1ccc(CC(=O)Nc2cc(C(F)(F)F)cc(C(F)(F)F)c2)cc1	78%
COc1ccc(-n2nc(C)c3c(Nc4ccc(NC(=O)Nc5cccc(C(F)(F)F)c5)cc4)ncnc32)cc1	-14% (active)
NC(=O)c1c(Nc2ccccc2)nn2cc(-c3nc4ccccc4s3)c(N)nc12	101%
CCCc1cc(CCC)n2nc(N)nc2n1	95.8%
COc1ccc2nc(NC(=O)c3cc(-c4ccc(F)cc4)n4nc(-c5ccccc5)cc4n3)sc2c1	103%
CS(=O)(=O)Nc1cc(-c2ccc3ncc(C#N)c(NCc4ccccc4F)c3c2)cnc1Cl	-16.8% (active)
CCC(C#N)(CC)c1ccccc1	105%
CCCCCCCCCCCCCCCCNC(=S)N/N=C/c1ccc(O)cc1O	57.1%
Cc1cc(O)ccc1Sc1ccccc1[N+](=O)[O-]	95.3%
CC(=O)c1cc(C(=O)c2ccc3c(c2)Sc2ccccc2N3)c2c(C)cccn12	14%
O=C(Nc1ncc(Cc2ccccc2Cl)s1)c1cccs1	33.6%
Nc1ccc(C(=O)CSc2nc3ccccc3[nH]2)cc1	93.2%
OC(COc1ccccc1)CN1CCN(c2ccc(Cl)cc2)CC1 (stereo not given)	104%
O=C(O)c1ccccc1C(=O)Nc1ccc(Cl)cc1	120%
COc1cc(-c2nc(-c3ccccc3)c(-c3ccccc3)[nH]2)cc(OC)c1O	-49.2% (active)
N#CC1=C(N)Oc2c(ccc3ccccc23)C1c1cc(=O)oc2ccc(Cl)cc12 (stereo not given)	62%
